Article PMC7819943, “Rice protein-binding microarrays: a tool to detect cis-acting elements near promoter regions in rice”
The full ranking holds about 68,000 sequences; the median of “fluorescence intensity (a.u.)” is about 9,100, and the highest 2% start at about 16,000. The entries come from a sample that favours the highest values as a whole.

Each sequence was assayed against OsWRKY34 (Oryza sativa, UniProt Q0JBA9 1-250) (assay: protein-binding microarray (RPBM); PBS, 2% BSA, 51.3 ng/ul salmon testes DNA, 50 uM zinc acetate, 200 nM TF, 25 C, 1 h; high values mean tight binding). Conditions: protein: recombinant; tags: N-terminal polyhistidine and DsRed monomer fusion (pET32a); label: CyDye5-dUTP incorporated in the synthesized complementary strand; 3' TTTTT single-stranded linker to array surface; dsDNA, one strand shown.
OsWRKY34, sequence (Q0JBA9 entry or part of it): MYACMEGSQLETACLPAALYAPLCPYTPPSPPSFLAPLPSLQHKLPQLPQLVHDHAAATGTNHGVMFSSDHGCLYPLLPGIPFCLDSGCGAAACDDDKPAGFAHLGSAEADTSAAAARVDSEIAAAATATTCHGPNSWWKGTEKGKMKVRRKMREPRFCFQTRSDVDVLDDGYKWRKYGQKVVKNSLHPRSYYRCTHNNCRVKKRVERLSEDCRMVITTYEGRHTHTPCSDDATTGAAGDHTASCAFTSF
How it was run: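 Transcription factors were made in E. coli BL21-CodonPlus as N-terminal fusions to a polyhistidine tag and DsRed, then purified on Ni–NTA. After primer extension with Cy5-dUTP and blocking with 2% BSA, a custom Agilent array was exposed for 1 h at 25 °C to 200 nM protein in PBS, 2% BSA, salmon testes DNA and 50 µM zinc acetate. Washed arrays were scanned on an Axon 4000B, and the binding signal is per-feature fluorescence intensity in arbitrary units.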

Q: How did the binding signal turn out when “TCCGTAAATCCAACATGGCACTATTACCGCCGGCTTAAATCGGAGTCACCTAGTGCAG” was run?
A: The binding signal was 56000 fluorescence intensity (a.u.).

Q: “TTCCTTTTTCTATTTTTGGAATTTATTTTAATTTTTATTTCGGAGTCACCTAGTGCAG” was tested. Which binding signal did it give?
A: The binding signal was 8910 fluorescence intensity (a.u.).

Q: Which binding signal does the source give for “CTCTCCTCTCATCTCATCTCATCTCCAAGGCTGGTCTTTACGGAGTCACCTAGTGCAG” here?
A: Its binding signal is 8320 fluorescence intensity (a.u.).

Q: Which binding signal does the source give for “ACATTTTAATTTGTAGGGAGAGGTACTATGGGCTTAACTTCGGAGTCACCTAGTGCAG” here?
A: The binding signal was 9750 fluorescence intensity (a.u.).

Q: Which binding signal does the source give for “CTTTTCCATTTCCATGCATTCTTTGATCATCAAGTGATCACGGAGTCACCTAGTGCAG” here?
A: The binding signal was 12100 fluorescence intensity (a.u.).

Q: “TTGTGGATTTTTTTTTTTTGAGAGGGATGGGTGTTTGATTCGGAGTCACCTAGTGCAG” was tested. Which binding signal did it give?
A: Its binding signal is 10900 fluorescence intensity (a.u.).

Q: “TTGTTGGCAAGTTTCTTCCCTTGTCTCTCTCTTGTGAGACCGGAGTCACCTAGTGCAG” was tested. Which binding signal did it give?
A: Its binding signal is 8700 fluorescence intensity (a.u.).

Q: How did the binding signal turn out when “CACGCTTCGTCGTCGGATCGGGACGCCTTGCTGCCTCTGCCGGAGTCACCTAGTGCAG” was run?
A: The binding signal was 8170 fluorescence intensity (a.u.).

Q: With “CCGCCGCCATCAAGTCCGCCATCATGACCACCGGTGAGAACGGAGTCACCTAGTGCAG” as the sequence, how does the binding signal read?
A: Its binding signal is 8490 fluorescence intensity (a.u.).

Q: With “CCGTGGGCCAGACCTTTTTCTTCGACGCTAGACCTGACTACGGAGTCACCTAGTGCAG” as the sequence, how does the binding signal read?
A: Its binding signal is 9780 fluorescence intensity (a.u.).

Q: How did the binding signal turn out when “CGGCGGGCGGGAGGGCGGCGTTGATTTCGTTGGGGTTTGCCGGAGTCACCTAGTGCAG” was run?
A: The binding signal was 19100 fluorescence intensity (a.u.).

Q: With “CTAGTGAGGGGCGGGCGGGCGGGCAAGGGGAGCGGATGGGCGGAGTCACCTAGTGCAG” as the sequence, how does the binding signal read?
A: The binding signal was 19100 fluorescence intensity (a.u.).

Q: “TCCACACACCCCGCTTGCTAACCAACCGTGACACGCAACCCGGAGTCACCTAGTGCAG” was tested. Which binding signal did it give?
A: The binding signal was 10100 fluorescence intensity (a.u.).

Q: With “GGCGGCATCTCGCTCTACCGCGGGTGGGGCTTCGACTCCGCGGAGTCACCTAGTGCAG” as the sequence, how does the binding signal read?
A: Its binding signal is 12100 fluorescence intensity (a.u.).

Q: How did the binding signal turn out when “TATATATATATATATATATATATATATATATAAGGTTTGACGGAGTCACCTAGTGCAG” was run?
A: The binding signal was 17300 fluorescence intensity (a.u.).

Q: Which binding signal does the source give for “ATACTCGAGATGGGCGCTTGGTACTTGCATGTTTCCATTCCGGAGTCACCTAGTGCAG” here?
A: The binding signal was 8680 fluorescence intensity (a.u.).

Q: With “GTTCCTGATATGTTTTTTTGTTGGTTGCAGGATGGCAAGACGGAGTCACCTAGTGCAG” as the sequence, how does the binding signal read?
A: The binding signal was 8880 fluorescence intensity (a.u.).

Q: Which binding signal does the source give for “GTTTTGACTTTTTTTTCTAATAAAATTTCTTTTATGTTTGCGGAGTCACCTAGTGCAG” here?
A: The binding signal was 18600 fluorescence intensity (a.u.).

Q: For “GGAGGGCGGTGGCGAGGGCGGCGGTGGCGCGGATGCTGGACGGAGTCACCTAGTGCAG”, which binding signal is on record?
A: The binding signal was 8960 fluorescence intensity (a.u.).

Q: For “TCCGTTTCGAAATGCTTGACGCCGTTGACTTTTTTAAACACGGAGTCACCTAGTGCAG”, which binding signal is on record?
A: The binding signal was 19400 fluorescence intensity (a.u.).

Q: “TACCTCCGTTTTCTAATAGATGACGCCGTTGACTTTTTCTCGGAGTCACCTAGTGCAG” was tested. Which binding signal did it give?
A: Its binding signal is 20700 fluorescence intensity (a.u.).

Q: With “CTCGAACCACTGACCATCCCGTCCACACTGCACCGCGCTACGGAGTCACCTAGTGCAG” as the sequence, how does the binding signal read?
A: The binding signal was 8260 fluorescence intensity (a.u.).

Q: “GAGGTCCCGTCGCTCCGGCGAGCTCCCGCCATCCGCCTCGCGGAGTCACCTAGTGCAG” was tested. Which binding signal did it give?
A: The binding signal was 8630 fluorescence intensity (a.u.).

Q: “TGGTGGTGGTTGTGGTTGGGTTGGTGTCTGTCTTTTGTACCGGAGTCACCTAGTGCAG” was tested. Which binding signal did it give?
A: The binding signal was 16300 fluorescence intensity (a.u.).

Q: For “GGCCAATAAGTTCCAGTTCTCTTCTTAAGGCCCATTAGACCGGAGTCACCTAGTGCAG”, which binding signal is on record?
A: The binding signal was 61800 fluorescence intensity (a.u.).

Q: With “GCTTGTTGTGGGCTGTGGACTGGGTGTGTGTGTGTGCTTTCGGAGTCACCTAGTGCAG” as the sequence, how does the binding signal read?
A: Its binding signal is 9420 fluorescence intensity (a.u.).

Q: With “ATTGGATCCGGGGAGGAGGAGGTGGGGTTCGGTTTCGTGCCGGAGTCACCTAGTGCAG” as the sequence, how does the binding signal read?
A: The binding signal was 11600 fluorescence intensity (a.u.).

Q: For “TGAGTTGTTTTGTTGATAGGTATAGATATGAATCGAATTACGGAGTCACCTAGTGCAG”, which binding signal is on record?
A: Its binding signal is 8950 fluorescence intensity (a.u.).

Q: How did the binding signal turn out when “AAGATTTGCTGGGAGGGTGGGGTGGGGATTAGTCCCTAAACGGAGTCACCTAGTGCAG” was run?
A: Its binding signal is 24500 fluorescence intensity (a.u.).

Q: With “ATGTCCCTAATTACTGCGTTTTCCATTTTGCTGTTTTTTACGGAGTCACCTAGTGCAG” as the sequence, how does the binding signal read?
A: Its binding signal is 16500 fluorescence intensity (a.u.).

Q: Which binding signal does the source give for “GCCTCGCCCTCGCGTCGTCACCTCTCGCCATGGCCCACTACGGAGTCACCTAGTGCAG” here?
A: Its binding signal is 9950 fluorescence intensity (a.u.).

Q: For “GACAATTACTTAGTCCTCACCTACCGTCGACCTCACACGTCGGAGTCACCTAGTGCAG”, which binding signal is on record?
A: The binding signal was 10200 fluorescence intensity (a.u.).

Q: With “GATTGAGTGTGCCCGTGTGAGATAGAATCTTTTTGCCCTTCGGAGTCACCTAGTGCAG” as the sequence, how does the binding signal read?
A: The binding signal was 8930 fluorescence intensity (a.u.).

Q: Which binding signal does the source give for “AGCGTCGCTGCCATCATCGCCGTCGCGTCGCTCGTCGCCGCGGAGTCACCTAGTGCAG” here?
A: The binding signal was 8220 fluorescence intensity (a.u.).

Q: How did the binding signal turn out when “GCGATCTTCGCGGCTTCACCATCATACCTGCAACTGCAACCGGAGTCACCTAGTGCAG” was run?
A: The binding signal was 8220 fluorescence intensity (a.u.).

Q: “TCCGTTTTTGTGGTTTTCGATGGATTCCGTCGTCGCCGACCGGAGTCACCTAGTGCAG” was tested. Which binding signal did it give?
A: Its binding signal is 9660 fluorescence intensity (a.u.).

Q: With “TTTTTAATAGATGACGCTGTTGACTTTTTCCCACATGTTTCGGAGTCACCTAGTGCAG” as the sequence, how does the binding signal read?
A: Its binding signal is 24200 fluorescence intensity (a.u.).

Q: How did the binding signal turn out when “TATAGGTATTCACTACCTTATCATTTATTCATACCTTGTTCGGAGTCACCTAGTGCAG” was run?
A: The binding signal was 8060 fluorescence intensity (a.u.).

Q: For “TTTCATGTTCGTGAAAATTATACATTTTATATGCGCCTTTCGGAGTCACCTAGTGCAG”, which binding signal is on record?
A: The binding signal was 8720 fluorescence intensity (a.u.).

Q: Which binding signal does the source give for “ACGCTGTTGTAATTCCAGATGTTGGTCAGTAGTCATTACTCGGAGTCACCTAGTGCAG” here?
A: Its binding signal is 10700 fluorescence intensity (a.u.).

Q: For “GGGGATCGGAGGGTGGGGATACGCATGGTGGATGGTAGTGCGGAGTCACCTAGTGCAG”, which binding signal is on record?
A: The binding signal was 12600 fluorescence intensity (a.u.).

Q: With “GGGCAAGGGGAGCGGATGGGCGGGGAGGAGGCAGGCTGCGCGGAGTCACCTAGTGCAG” as the sequence, how does the binding signal read?
A: Its binding signal is 11600 fluorescence intensity (a.u.).
